Bioassay records from PubChem BioAssay.
Sampled rows, rich in hits. Any-hit rate of the full collection: about 5.4%.
Marburg entry inh: inhibitors of Marburg virus binding or cell entry. Marburg virus pseudotyped entry inhibition, cell reporter. Potency, µM (series often up to 37.8 µM), for the others: top-dose activity change, negative = inhibition, actives largely listed as inhibitors. actives 1.8% (n = 300,000). AID 540276; calls by dose curve; tested in HEK293 cells
FMDV antiviral: antivirals against foot and mouth disease virus. FMDV antiviral cell-based qHTS. Potency, µM (doses to about 57.9 µM), inactives show top-dose activity change, negative = inhibition, most hits filed as inhibitors. actives 1.2% (n = 410,000). AID 1159524; calls by dose curve; tested in HEK293T cells; note: read-out not given here; nearly all actives have a fitted effect of over 45% in size
Lassa entry inh: Lassa virus entry inhibition. Lassa virus pseudotype entry inhibition, cell reporter. Potency, µM (titrated, usually from 37.9 µM), without a hit: top-dose activity change, negative = inhibition, actives largely listed as inhibitors. actives 1.2% (n = 300,000). AID 540256; calls by dose curve; tested in HEK293 cells; note: nearly all actives have a fitted effect of over 50% in size
VACV mCherry inh: vaccinia inhibition (mCherry reporter); Vaccinia virus mCherry reporter infection, fluorescence; Potency, µM (top dose mostly 36.5 µM), inactives show top-dose activity change, negative = inhibition, usual class: inhibitors; actives 0.63% (n = 310,000); AID 720579; calls by dose curve; tested in A549 cells; note: nearly all actives have a fitted effect of over 35% in size
Vaccinia Venus: inhibitors of vaccinia virus (Venus reporter); AID 720580; actives 0.46% (n = 330,000); Vaccinia virus Venus reporter expression, fluorescence; Potency, µM (titrated, usually from 36.5 µM), without a hit: top-dose activity change, negative = inhibition, usual class: inhibitors; calls by dose curve; tested in A549 cells; note: nearly all actives have a fitted effect of over 30% in size
Sm TGR inh: blocks Schistosoma mansoni thioredoxin glutathione reductase; purified TGR, DTNB reduction, TNB absorbance 405 nm; AID 485364; Q962Y6; actives 3% (n = 360,000); Potency, µM (highest dose often 114 µM), inactives show at the top dose activity change, negative = inhibition, usual class: inhibitors; active = well fitted inhibition curve with a large enough effect; inconclusive = small, poorly fitted or top-dose-only effect; inactive = no such curve, though single readings can be large or run the other way; note: nearly all actives have a fitted effect of over 60% in size
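First, TGR (20 nM dispensed) and NADPH were mixed with compound. Second, a 15 min room-temperature incubation followed. Third, further NADPH and then DTNB were added to start the reaction. Finally, TNB absorbance was monitored kinetically.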
* marks the source's active call; other numbers are inactive results; i = inactive; u = inconclusive; x = no result given; [ ] = remark or other dose. % is set by controls: 0 for no effect and ±100 for the full control effect; potency is the fitted concentration of half-maximal effect.

SMILES | Marburg entry inh | FMDV antiviral | Lassa entry inh | VACV mCherry inh | Vaccinia Venus | Sm TGR inh
COCCN=c1scc(-c2ccco2)n1/N=C/c1ccc(O)c(O)c1O | 0.2%[46.1 µM] | 20.8% | -25.1% | -26.8% | -12.4% | 12.6µM*
Cc1cc2ccccc2n1CCNC(=O)c1ccc(Br)o1 | x | 32.5% | x | 1.8% | 41.1% | 12.6µM*
Cc1ccc(S(=O)(=O)N2CCC(c3nc(-c4cccs4)nc4ccccc34)CC2)cc1 | x | x | x | -11.2% | -14.6% | x
CN(C)CCCNc1c2ccccc2nc2ccccc12 | 5.62µM* | -29.5% | u | 7.08µM* | 8.91µM* | -12.5%
COc1cc(-c2nnc(SCCOc3ccc(C)c(Cl)c3)o2)cc(OC)c1OC | u | -6.3% | 4.6%[46.1 µM] | -4.1% | -4.7% | -13.9%
CCOc1ccccc1CN1CCc2nc(Nc3ccc4c(c3)OCCO4)ncc2C1 | x | u | -13.3%[46.1 µM] | -17.4% | -14.3% | -3.7%
CCS(=O)(=O)Nc1cc(C(=O)N2CCC[C@H]2CO)c2c(c1)nc(-c1ccccc1)n2C | x | 2.7% | x | -4.0% | -4.0% | x
COC(=O)c1ccc(NC(=S)Nc2ccccc2)cc1 | -7.3% | x | -2.2% | -1.4% | -10.7% | 31.6µM*
Cc1ccc(Cn2c(=O)n(Cc3ccco3)c(=O)c3oc4ccccc4c32)cc1 | x | -15.5% | 5.5%[46.1 µM] | i | -7.5% | -1.6%
Cc1ccc(OC(=O)C(F)(F)F)c2c1NCCC2 | 6.6% | 13.4% | 18.3% | -4.8% | -4.9% | 31.6µM*
C=CCN1C(=O)[C@@]2(CC(C)=C[C@@H](COc3ccccc3)O2)c2ccccc21 | 2.0%[14.2 µM] | x | x | x | x | x
CCn1cc(S(=O)(=O)c2ccc(C)cc2C)c(=O)c2cc(F)c(N3CCCC3)cc21 | x | -10.3% | -22.3%[46.1 µM] | -23.0% | -17.5% | -7.1%
Cc1cc(F)ccc1S(=O)(=O)N1CCCOC1CNC(=O)C(=O)NCCc1c[nH]c2ccccc12 (configuration not stated) | u | 31.6µM* | u | -15.0% | -19.1% | -0.2%
C/C(=N\NC(=O)c1ccc(CN2CCc3ccccc3C2)cc1)c1ccccc1O | u | 22.4µM* | -28.8%[46.1 µM] | u | -17.2% | -6.1%
CN(C)[C@@H]1C(=O)C(C(N)=O)=C(O)[C@@]2(O)C(=O)C3=C(O)c4c(O)cccc4[C@@](C)(O)[C@H]3[C@H](O)[C@@H]12 | u | -13.0% | u | i | -2.0% | 8.91µM*
COc1cc(/C=C2\CCCc3c2nc2ccccc2c3C(=O)O)cc(OC)c1O | x | 2.1% | x | -10.1%[7.34 µM] | -5.7%[7.34 µM] | 20µM*
Cc1ccc(-n2ncc(C(=O)NCCCN3CCc4ccccc4C3)c2C2CCN(C(=O)OC(C)(C)C)CC2)cc1C | x | -13.3% | u | -18.1% | -28.9% | -3.2%
C[C@](N)(Cc1ccc(O)cc1)C(=O)O | u | x | 1.2% | x | x | x
CNc1nnc(-c2ccc(C)cc2)c2ccccc12 | 21.6%[46.1 µM] | -23.9% | 7.94µM* | u | u | 1.1%
CCOC(=O)c1[nH]c(=O)[nH]c1COC(=O)c1cc2ccccc2o1 | 8.5% | -5.5% | 15.7% | -19.8% | -12.5% | 4.47µM*
COC(=O)c1ccc(OC)c(Cn2c(=O)n(-c3cccc(Cl)c3)c(=O)c3c4c(sc32)CN(C(C)=O)CC4)c1 | -1.3%[46.1 µM] | -16.2% | 16.5%[46.1 µM] | -1.5% | -4.7% | 6.0%
C=CCn1c(C)csc1=Nc1ccc(C(C)=O)cc1 | -11.9%[46.1 µM] | 42.6% | -18.2% | -11.2% | -10.0% | -22.1%
COc1cc(/C=N/Nc2nc(N3CCCC3)nc(N3CCCC3)n2)ccc1O | -4.4% | -18.9% | -18.5% | x | x | 2.3%
O=C(Nc1ccc(N2CCOCC2)c(Cl)c1)c1ccc([N+](=O)[O-])o1 | x | 0.0% | x | u | u | x
CC(=O)c1c(N2CCN(c3ccccc3)CC2)nc(=S)n(-c2ccccc2)c1C | -25.8% | -25.4% | u | 5.1% | 14.0% | 9.0%
SMILES | Marburg entry inh | FMDV antiviral | Lassa entry inh | VACV mCherry inh | Vaccinia Venus | Sm TGR inh
Cc1ccc(-c2cc3ncc4c(n3n2)-c2ccccc2OC4)cc1 | 23.5%[46.1 µM] | 85.1% | 1.4%[46.1 µM] | -1.9% | 0.2% | -1.3%
Cc1cc(C(=O)COC(=O)c2ccc([N+](=O)[O-])o2)c(C)n1CC1CCCO1 (configuration not stated) | -15.7% | 8.2% | 14.0% | -5.2% | -4.7% | 35.5µM*
CCCCC/C=C\C/C=C\C/C=C\C/C=C\CCCCCC(=O)O | x | 21.2%[6.7 µM] | x | -28.6%[3.33 µM] | -16.4%[3.33 µM] | x
COc1ccccc1NS(=O)(=O)c1ccc2nc(CCl)[nH]c2c1 | 1.6%[46.1 µM] | -22.2% | 3.8% | i | -10.4% | 35.5µM*
C=CCSc1nc2c(c(-c3ccsc3)c1C#N)CN(C)CC2 | 1.6% | -23.0% | 1.1% | -5.6% | 2.4% | 10µM*
CCCc1cc(-c2n[nH]c(C(=O)OCC)c2-c2cscn2)c(O)cc1O | u | 35.5µM* | u | x | x | 3.2%
